The panel holds about 83,000 compounds, 20% with a hit somewhere; the sample as a whole holds those more often.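 Growth was measured after 48 h exposure to one concentration of compound in 96-well plates. Values under 10 count as active.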 Values without a mark were called inactive. Activity calls are given as the source filed them.
Experiments:
Assay in all cases: NCI-60 one-dose screen, 48 h (100 = growth as untreated, 0 = no growth, -100 = all killed)
Details in all cases: 10 µM
SK-MEL-2 melanoma = system: SK-MEL-2 melanoma
SN12C renal = system: SN12C renal
UO-31 renal = system: UO-31 renal
TK-10 renal = system: TK-10 renal
ACHN renal = system: ACHN renal
CAKI-1 renal = system: CAKI-1 renal
A498 renal = system: A498 renal
CCRF-CEM leukemia = system: CCRF-CEM leukemia
MOLT-4 leukemia = system: MOLT-4 leukemia

Row | Structure (SMILES) | growth (SK-MEL-2 melanoma) | growth (SN12C renal) | growth (UO-31 renal) | growth (TK-10 renal) | growth (ACHN renal) | growth (CAKI-1 renal) | growth (A498 renal) | growth (CCRF-CEM leukemia) | growth (MOLT-4 leukemia)
1 | CCCCCCCCCCCCCC[n+]1ccccc1 | -78% (active) | -41.8% (active) | 5.61% (active) | -70.4% (active) | 4.31% (active) | -43.8% (active) | 7.27% (active) | -42.2% (active) | -51.9% (active)
2 | O=C(O)CN1C(=O)C=CC1=O | 98.2% | 106% | 91.6% | 96.7% | 104% | 102% | 91.6% | 107% | 85.2%
3 | CC(=O)c1c(O)cc2c3c1OC(C)(C)C1CCC(C)(CC31)O2 (stereo not given) | 99.2% | 99.6% | 77.8% | 110% | 95.1% | 89.5% | 76% | 106% | 78.9%
4 | Cc1nn2c(/C=C3/C(=O)Nc4ccc(Cl)cc43)c(-c3ccccc3)nc2s1 | 32.7% | 52.7% | 29.6% | 6.61% (active) | 30.1% | 53.4% | 43.8% | 50.7% | 57.2%
5 | COc1ccc(-c2oncc2-c2cc(OC)c3c(c2)OCO3)cc1 | -1.77% (active) | 35.9% | 39.8% | 48.2% | 41.1% | 22.9% | 7.82% (active) | 16% | 22.4%
6 | COc1cc(C(c2c[nH]c3ccccc23)N2CCCC2)ccc1OCc1ccccc1 (stereo not given) | 81.6% | 74.9% | 24.7% | 76.6% | 73.2% | 53.3% | 71.6% | 16.2% | 26.1%
7 | COc1ccc(-c2nc(-c3nc4ccc(C)cc4[nH]3)c3ccccn23)cc1 | 47% | 44.9% | 14.4% | 69.4% | 55.6% | 46.9% | 19.6% | 18.7% | 40.4%
8 | COc1ccccc1S(=O)(=O)Nc1ccc2c(c1)CN(C)C(=O)N2 | 47.6% | 53.2% | 10.2% | 17.3% | 34.7% | 21.2% | -2.92% (active) | 48.9% | 38.4%
9 | CC(C)=C1CCC(C)C/C1=N\N=C(N)N (stereo not given) | 102% | 103% | 81.3% | 98.3% | 105% | 93.3% | 88.6% | 86.9% | 98.8%
10 | Cc1nc(Nc2nc3ccccc3o2)nc(-c2cccc([N+](=O)[O-])c2)c1C(=O)Nc1ccc(F)c(Cl)c1 | -33.7% (active) | 7.04% (active) | 11.3% | 8.62% (active) | 12.9% | 9.69% (active) | -37.2% (active) | 22.8% | -23.7% (active)
11 | COc1cc(-c2nc3cc(Cl)c(Cl)cc3[nH]2)ccc1OCC(=O)NN | 95.9% | 78.7% | 71.1% | 126% | 72.6% | 41% | 83.1% | 59.8% | 67.8%
12 | C#C[C@]1(O)CC[C@H]2[C@@H]3CC[C@H]4CC(F)(F)CC[C@]4(C)[C@H]3CC[C@@]21C | 115% | 87.4% | 102% | 97.7% | 89.3% | 84.6% | 41.1% | 74.7% | 95.7%
13 | COc1ccc(C2C=C(c3ccc(OC)c(OC)c3)N=C3SC=CN32)c(Br)c1 (stereo not given) | 104% | 75% | 67.9% | 106% | 76.6% | 71.5% | 74% | -2.4% (active) | 25.1%
14 | COc1ccc(-c2nc(-c3ccccc3)c(-c3ccccc3)[nH]2)cc1OC1CCCC1 | 66.2% | 62.5% | 67.4% | 88.4% | 54.4% | 71% | -9.35% (active) | 50.7% | 40.8%
15 | CC(C)/C=N/NC(N)=S | 103% | 85.5% | 72.4% | 109% | 90.6% | 89% | 82.7% | 28.9% | 64.9%

Reference: PubChem BioAssay (NCI)
